Assay results: PubChem BioAssay AID1159580 (chemical genetic matrix, 2015)
Out of some 5,500 compounds screened, about 2,000 (36%) were called active. About 18% were inconclusive and are not listed. Cut-off read from the data, not from the text of the source: active = normalized growth mostly below about 0.91 (no sharp cut-off); inconclusive = no clear call, values can overlap the other calls; inactive = mostly above about 0.92. Some of the results follow.

Assay: chemical genetic growth profiling, strain panel (AID 1159580);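 note: tested at 20 µM; growth read once vehicle control cultures reached saturation at 30 °C; 1 = growth at the plate median or of vehicle wells; lower values mean less growth of the strain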
Details: S. cerevisiae deletion strains, growth OD

Measured: normalized growth

CO/N=C1/CN(c2nc3c(cc2F)c(=O)c(C(=O)O)cn3C2CC2)CC1CN (centres undefined)
inactive: locus YAL021C, strain ccr4, stronger effect = lower value 1 | locus YAL026C, strain drs2, stronger effect = lower value 1.02 | locus YAL030W, strain snc1, stronger effect = lower value 0.992 | locus YBL061C, strain skt5, stronger effect = lower value 0.99 | locus YBR009C, strain hhf1, stronger effect = lower value 0.953 | locus YBR023C, strain chs3, stronger effect = lower value 1.02 | locus YBR171W, strain sec66, stronger effect = lower value 1.02 | locus YBR231C, strain swc5, stronger effect = lower value 0.998 | locus YBR279W, strain paf1, stronger effect = lower value 1.02 | locus YCL011C, strain gbp2, stronger effect = lower value 1.01 | locus YCL016C, strain dcc1, stronger effect = lower value 0.973 | locus YCL069W, strain vba3, stronger effect = lower value 1.02 | locus YCR088W, strain abp1, stronger effect = lower value 1.02 | locus YDL005C, strain med2, stronger effect = lower value 1.04 | locus YDL040C, strain nat1, stronger effect = lower value 1 | locus YDR001C, strain nth1, stronger effect = lower value 1.02 | locus YDR069C, strain doa4, stronger effect = lower value 0.979 | locus YDR137W, strain rgp1, stronger effect = lower value 1.07 | locus YDR159W, strain sac3, stronger effect = lower value 0.975 | locus YDR195W, strain ref2 0.979 | locus YDR297W, strain sur2, stronger effect = lower value 1 | locus YDR334W, strain swr1, stronger effect = lower value 1.02 | locus YDR335W, strain msn5, stronger effect = lower value 1.01 | locus YDR392W, strain spt3, stronger effect = lower value 0.937 | locus YEL003W, strain gim4, stronger effect = lower value 1.03 | locus YEL037C, strain rad23, stronger effect = lower value 1.02 | locus YEL061C, strain CIN8 (second series), stronger effect = lower value 1.01 | locus YER015W, strain faa2, stronger effect = lower value 1.01 | locus YER016W, strain bim1, stronger effect = lower value 1.04 | locus YER111C, strain swi4, stronger effect = lower value 1.03 | locus YER155C, strain BEM2 (second series), stronger effect = lower value 0.977 | locus YFR010W, strain ubp6, stronger effect = lower value 0.982 | locus YGL167C, strain pmr1, stronger effect = lower value 1.01 | locus YGL173C, strain kem1, stronger effect = lower value 0.987 | locus YGL227W, strain vid30, stronger effect = lower value 1.01 | locus YGL240W, strain doc1, stronger effect = lower value 0.967 | locus YGL253W, strain hxk2, stronger effect = lower value 1.02 | locus YHR013C, strain ard1, stronger effect = lower value 1.02 | locus YHR027C, strain rpn1, stronger effect = lower value 1 | locus YHR030C, strain SLT2, stronger effect = lower value 0.983 | locus YHR079C, strain IRE1, stronger effect = lower value 0.949 | locus YHR142W, strain chs7, stronger effect = lower value 1.02 | locus YJL092W, strain hpr5, stronger effect = lower value 0.973 | locus YJL095W, strain BCK1 (second series), stronger effect = lower value 0.992 | locus YJL095W, strain BCK1, stronger effect = lower value 0.98 | locus YJL115W, strain asf1, stronger effect = lower value 0.956 | locus YJL129C, strain trk1, stronger effect = lower value 0.997 | locus YJL154C, strain vps35, stronger effect = lower value 1.02 | locus YJL164C, strain tpk1, stronger effect = lower value 0.985 | locus YJL166W, strain qcr8, stronger effect = lower value 0.998 | locus YJL187C, strain SWE1, stronger effect = lower value 0.998 | locus YJR066W, strain TOR1, stronger effect = lower value 0.949 | locus YKL160W, strain elf1, stronger effect = lower value 1.02 | locus YKR026C, strain gcn3, stronger effect = lower value 1.01 | locus YKR091W, strain srl3, stronger effect = lower value 1.01 | locus YLL001W, strain dnm1, stronger effect = lower value 0.98 | locus YLL026W, stronger effect = lower value 1.01 | locus YLL041C, strain sdh2, stronger effect = lower value 1.02 | locus YLR027C, strain aat2, stronger effect = lower value 1.01 | locus YLR113W, strain HOG1, stronger effect = lower value 0.999 | locus YLR221C, strain rsa3, stronger effect = lower value 0.98 | locus YLR258W, strain gsy2, stronger effect = lower value 1.02 | locus YLR262C, strain YPT6 (second series), stronger effect = lower value 0.978 | locus YLR342W, strain FKS1, stronger effect = lower value 0.958 | locus YLR357W, strain rsc2, stronger effect = lower value 0.981 | locus YLR370C, strain arc18, stronger effect = lower value 1.02 | locus YLR384C, strain iki3, stronger effect = lower value 1.01 | locus YML120C, strain ndi1, stronger effect = lower value 0.998 | locus YMR125W, strain sto1, stronger effect = lower value 1.02 | locus YMR129W, stronger effect = lower value 1.01 | locus YMR205C, strain PFK2, stronger effect = lower value 1.01 | locus YMR231W, strain pep5, stronger effect = lower value 1.01 | locus YNL071W, strain lat1, stronger effect = lower value 1.02 | locus YNL183C, strain NPR1, stronger effect = lower value 0.903 | locus YNL209W, strain ssb2, stronger effect = lower value 1.01 | locus YNL248C, strain rpa49, stronger effect = lower value 1.02 | locus YNL322C, strain KRE1 (second series), stronger effect = lower value 1.03 | locus YNR049C, strain mso1, stronger effect = lower value 1.01 | locus YOR001W, strain rrp6, stronger effect = lower value 1.01 | locus YOR070C, strain gyp1, stronger effect = lower value 1 | locus YOR080W, strain dia2, stronger effect = lower value 0.974 | locus YOR083W, strain WHI5, stronger effect = lower value 0.987 | locus YOR106W, strain vam3, stronger effect = lower value 0.993 | locus YOR231W, strain MKK1, stronger effect = lower value 0.989 | locus YOR265W, strain rbl2, stronger effect = lower value 1.01 | locus YOR270C, strain vph1, stronger effect = lower value 1.03 | locus YOR290C, strain snf2, stronger effect = lower value 1.03 | locus YPL051W, strain arl3, stronger effect = lower value 1 | locus YPL078C, strain atp4, stronger effect = lower value 1.04 | locus YPL106C, strain sse1, stronger effect = lower value 1.01 | locus YPL240C, strain hsp82, stronger effect = lower value 1.02 | locus YPL256C, strain CLN2, stronger effect = lower value 1
active: locus YLR320W, strain mms22, stronger effect = lower value 0.707 | locus YMR058W, strain fet3, stronger effect = lower value 0.816
